Measured values reported in PubChem BioAssay (NCATS).
Records with an inconclusive call do not appear. Entries that show only a call come without a potency. Calls of active or inactive are those of the source. Calls come from the whole dose curve; as a rule, active = well fitted curve in the direction sought with a large enough effect; inconclusive = small, poorly fitted or top-dose-only effect, or another doubt; inactive = no such curve, though single readings can be large; an effect the other way counts as inactive or inconclusive.

How the values were obtained:
[1] = qHTS assay to identify small molecule inhibitors of chordoma cells - UCH-1 (AID 1259355); note: nearly all actives have a fitted effect of over 55% in size
Procedure, shortened: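 A 48hr growth-inhibition format: each drug tested at 15 concentrations together with added auranofin, camptothecin, doxorubicin, rubitecan and topotecan, with cell viability quantified as CellTiter-Glo luminescence.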

[2] = qHTS assay to identify small molecule inhibitors of chordoma cells - UCH-2 (AID 1259356); note: series mostly up to about 46 µM
[3] = P-glycoprotein substrates identified in KB-8-5-11 adenocarcinoma cell line, qHTS therapeutic library screen (AID 1346987); conditions: outcome: dose series up to 44.5 µM unless noted; note: nearly all actives have a fitted effect of over 65% in size; note: potency is the fitted concentration of half-maximal effect
Procedure, shortened: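 In this qHTS, P-gp-rich KB-8-5-11 cells received library compounds across a concentration range. Viability was quantified by luminescence after 72 h at 37 degree C.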

Row | Structure (SMILES) | Potency [1] | Potency [2] | Potency [3]
1 | CO/N=C(\C(=O)N[C@@H]1C(=O)N2C(C(=O)[O-])=C(C[n+]3cccc4c3CCC4)CS[C@H]12)c1csc(N)n1 | inactive | inactive | inactive
2 | CN(C)C=Nc1c(I)cc(I)c(CCC(=O)O)c1I | inactive | inactive | inactive
3 | CCN(CC)CCOC(=O)c1cccnc1 | inactive | inactive | inactive
4 | CN(CCO)CC(O)Cn1cnc2c1c(=O)n(C)c(=O)n2C (stereo not given) (tested in a mixture with another compound) | inactive | inactive | inactive
5 | O=C(NNCNNC(=O)c1ccncc1)c1ccncc1 | inactive | inactive | inactive
6 | CC[C@H]1NC(=O)[C@@H](NC(=O)c2ncccc2O)[C@@H](C)OC(=O)[C@H](c2ccccc2)NC(=O)[C@@H]2CC(=O)CCN2C(=O)[C@H](Cc2ccccc2)N(C)C(=O)[C@@H]2CCCN2C1=O | inactive | inactive | inactive
7 | CNCC(=O)N[C@@H](CCCN=C(N)N)C(=O)N[C@H](C(=O)N[C@@H](Cc1ccc(O)cc1)C(=O)N[C@H](C(=O)N[C@@H](Cc1cnc[nH]1)C(=O)N1CCC[C@H]1C(=O)N[C@@H](C)C(=O)O)C(C)C)C(C)C | inactive | inactive | inactive
8 | CCCCCCCCCCCCCC(=O)OCC(COP(=O)([O-])OCC[N+](C)(C)C)OC(=O)CCCCCCCCCCCCC (stereo not given) | inactive | inactive | inactive
9 | CCCCC(=O)O[C@H]1CC[C@H]2[C@@H]3CCc4cc(O)ccc4[C@H]3CC[C@]12C | inactive | inactive | 14.6 µM (active)
10 | CC(C)C[C@H](NC(=O)[C@@H](COC(C)(C)C)NC(=O)[C@H](Cc1ccc(O)cc1)NC(=O)[C@H](CO)NC(=O)[C@H](Cc1c[nH]c2ccccc12)NC(=O)[C@H](Cc1cnc[nH]1)NC(=O)[C@@H]1CCC(=O)N1)C(=O)N[C@@H](CCCN=C(N)N)C(=O)N1CCC[C@H]1C(=O)NNC(N)=O | inactive | inactive | inactive
